A short description of assay [1]: binders of probe aFSTL3 on microarray, primary screen, stem cell growth factor project, biochemical, small-molecule microarray, fluorescence 635/667 (AID 1064).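 Also: measures binding of the biotinylated anti-FSTL3 antibody to printed compounds.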 The settings on record: higher = more signal.
A short description of assay [2]: binders from COS7 lysate, DM2A8 probe, primary screen, torsin A project, cell lysate, small-molecule microarray, fluorescence 635/667 (AID 1065). The settings on record: higher = more signal, COS7 lysate expressing mutant human TOR1A.
Assay [3] can be described thus: binders of probe aFGF2 on microarray, primary screen, stem cell growth factor project, biochemical, small-molecule microarray, fluorescence 635/667 (AID 1067).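 Also: measures binding of biotinylated aFGF2 protein to printed compounds on slides; z-score merges feature fluorescence and signal-to-noise across triplicate slides.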 The settings on record: higher = more signal.
Assay [4] is described as follows: binders of probe aFGF10 on microarray, primary screen, stem cell growth factor project, biochemical, small-molecule microarray, fluorescence 635/667 (AID 1071).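 Also: score merges 667 nm spot intensity and signal to noise from triplicate slides.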 The settings on record: higher = more signal.
Assay [5] deals with Neurogenic locus notch homolog protein 2 (Homo sapiens) (UniProt Q04721). Description: Notch2 binders on small-molecule microarrays, primary screen, biochemical, small-molecule microarray, 635 nm fluorescence, stem cell growth factors (AID 1073). To be noted: Notch2 binding, higher = more signal.
Assay [6] has as its target Pro-neuregulin-1, membrane-bound isoform (Homo sapiens) (UniProt Q02297). Description: NRG1 binders on small-molecule microarrays, primary screen, psychiatric disease protein project, biochemical, small-molecule microarray, fluorescence 635/667 (AID 1075).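 Also: score combines 667 nm spot fluorescence with signal to noise.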 The settings on record: NRG1 binding, 635 nm fluorescence, higher = more signal.
The subject of assay [7] is Neuregulin-1 EGF-like domain. Description: binders of neuregulin-1 EGF-like domain, primary screen, biochemical, small-molecule microarray, 635 nm fluorescence (AID 1081).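 Also: binding of the protein to compounds printed on small-molecule microarray slides.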 The settings on record: small-molecule microarray binding, higher = more signal.
Assay [8] in a line: FRG1 promoter luciferase signal modulators, primary screen, FRG1 inhibition for FSHD, cell-based, C2C12 myotubes, firefly/Renilla luciferase, luminescence (AID 1084). To be noted: higher = more signal, called active from +8 up or from −8 down.
Assay [9] can be described thus: binders of probe aFST on microarray, primary screen, stem cell growth factor project, biochemical, small-molecule microarray, fluorescence 635/667 (AID 1086).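 Also: score merges 667 nm fluorescence with signal-to-noise of each printed compound spot.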 The settings on record: higher = more signal.
Assay [10] is described as follows: binders of probe aHhip on microarray, primary screen, stem cell growth factor project, biochemical, small-molecule microarray, fluorescence 635/667 (AID 1087).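 Also: score merges spot fluorescence at 667nm with spot signal to noise ratio.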 To be noted: higher = more signal.
The test system of assay [11] is PRMT1 (protein arginine N-methyltransferase 1). As to the kind of experiment: PRMT1 binders on small-molecule microarrays, primary screen, biochemical, small-molecule microarray, 635 nm fluorescence (AID 1088).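 Also: binding of Prmt1 protein to compounds spotted on small-molecule microarray slides.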 The settings on record: small-molecule microarray binding, higher = more signal.
Assay [12] in a line: yeast growth modulation, basal conditions, primary screen, YJM789 clinical isolate, OD600, 24 h (AID 1089).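 Also: growth of clinical yeast isolate S. cerevisiae YJM 789 seeded 1000 cells per well; test concentration not given here.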 The settings on record: S. cerevisiae YJM789 growth, higher = more signal, called active from +8 up or from −8 down.
A short description of assay [13]: fission yeast growth modulation, primary screen, strain 972, OD600, 24 h, no modulator (AID 1090).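 Also: basal condition with compound alone and no growth modifier present; test concentration not given here.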 To be noted: S. pombe 972 growth, higher = more signal, called active from +8 up or from −8 down.
Assay [14] can be described thus: S. cerevisiae growth modulation with rapamycin, primary screen, strain BY4716, OD600, 96 h (AID 1091). Also: test concentration not given here. The settings on record: higher = more signal, called active from +8 up or from −8 down.
Assay [15] concerns the target Torsin-1A-interacting protein 2 (Homo sapiens) (UniProt Q8NFQ8). As to the kind of experiment: LULL1 binders on small-molecule microarray, primary screen, cell lysate, human LULL1 lysate, 635/667 nm fluorescence (AID 1092).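 Also: probe is lysate of COS7 cells overexpressing human LULL1; score merges per-feature 667 nm fluorescence with signal-to-noise.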 To be noted: hLULL1 lysate binding, 635 nm fluorescence, higher = more signal.
The nature of assay [16]: E. coli growth modulation, two-sided OD650, primary screen, E. coli filamentation project, strain DRC41, 24 h (AID 1093).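 Also: MC1000 strain lacking acrAB efflux and sulA so SOS filamentation is blocked; test concentration not given here.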 To be noted: OD650, 24 h, higher = more signal, called active from +8 up or from −8 down.
Assay [17] can be described thus: small-molecule microarray binders of probe aLefty2, primary screen, biochemical, biotinylated probe, 635/667 nm fluorescence (AID 1094).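 Also: score merges spot fluorescence near 667 nm with spot signal-to-noise ratio.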 To be noted: higher = more signal.
Assay [18] deals with Noggin (protein binding on small-molecule microarray). Description: Noggin binders on small-molecule microarray, primary screen, biochemical, 635/667 nm fluorescence (AID 1095).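 Also: score merges 667 nm feature fluorescence with signal to noise over triplicate slides.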 The settings on record: 635 nm fluorescence, higher = more signal.
Assay [19] addresses Neurogenic locus notch homolog protein 3 (Homo sapiens) (UniProt Q9UM47). As to the kind of experiment: NOTCH3 binders on small-molecule microarray, primary screen, biochemical, 635/667 nm fluorescence (AID 1096). To be noted: NOTCH3 binding, 635 nm fluorescence, higher = more signal.
The nature of assay [20]: small-molecule microarray binders of probe aEGFR, primary screen, biochemical, biotinylated probe, 635/667 nm fluorescence (AID 1097).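 Also: probe is a biotinylated anti-EGFR antibody binding compounds printed on slides; score combines fluorescence near 667 nm and signal to noise of each spot.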 The settings on record: higher = more signal.

Calls of active or inactive are those of the source.

Pro-neuregulin-1, membrane-bound isoform (Homo sapiens), sequence (Q02297 whole entry, looked up, the tested form may be a part, canonical isoform): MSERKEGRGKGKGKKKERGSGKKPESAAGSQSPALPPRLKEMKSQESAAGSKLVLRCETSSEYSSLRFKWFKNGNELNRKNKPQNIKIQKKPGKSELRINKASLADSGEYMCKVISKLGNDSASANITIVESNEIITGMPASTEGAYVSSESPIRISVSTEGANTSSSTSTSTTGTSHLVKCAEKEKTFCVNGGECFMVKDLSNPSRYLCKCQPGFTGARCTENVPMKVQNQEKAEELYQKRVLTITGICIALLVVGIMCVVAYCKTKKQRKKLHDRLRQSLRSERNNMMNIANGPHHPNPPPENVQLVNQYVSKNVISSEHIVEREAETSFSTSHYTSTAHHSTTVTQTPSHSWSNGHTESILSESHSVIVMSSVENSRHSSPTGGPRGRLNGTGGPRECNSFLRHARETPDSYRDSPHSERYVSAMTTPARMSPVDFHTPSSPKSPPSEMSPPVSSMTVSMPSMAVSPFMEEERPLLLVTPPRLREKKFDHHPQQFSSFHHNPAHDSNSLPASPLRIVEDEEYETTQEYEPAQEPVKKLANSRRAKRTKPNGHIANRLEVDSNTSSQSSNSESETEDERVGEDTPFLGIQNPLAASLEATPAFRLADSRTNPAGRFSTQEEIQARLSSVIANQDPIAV
Neurogenic locus notch homolog protein 2 (Homo sapiens), sequence (Q04721 whole entry, looked up, canonical isoform): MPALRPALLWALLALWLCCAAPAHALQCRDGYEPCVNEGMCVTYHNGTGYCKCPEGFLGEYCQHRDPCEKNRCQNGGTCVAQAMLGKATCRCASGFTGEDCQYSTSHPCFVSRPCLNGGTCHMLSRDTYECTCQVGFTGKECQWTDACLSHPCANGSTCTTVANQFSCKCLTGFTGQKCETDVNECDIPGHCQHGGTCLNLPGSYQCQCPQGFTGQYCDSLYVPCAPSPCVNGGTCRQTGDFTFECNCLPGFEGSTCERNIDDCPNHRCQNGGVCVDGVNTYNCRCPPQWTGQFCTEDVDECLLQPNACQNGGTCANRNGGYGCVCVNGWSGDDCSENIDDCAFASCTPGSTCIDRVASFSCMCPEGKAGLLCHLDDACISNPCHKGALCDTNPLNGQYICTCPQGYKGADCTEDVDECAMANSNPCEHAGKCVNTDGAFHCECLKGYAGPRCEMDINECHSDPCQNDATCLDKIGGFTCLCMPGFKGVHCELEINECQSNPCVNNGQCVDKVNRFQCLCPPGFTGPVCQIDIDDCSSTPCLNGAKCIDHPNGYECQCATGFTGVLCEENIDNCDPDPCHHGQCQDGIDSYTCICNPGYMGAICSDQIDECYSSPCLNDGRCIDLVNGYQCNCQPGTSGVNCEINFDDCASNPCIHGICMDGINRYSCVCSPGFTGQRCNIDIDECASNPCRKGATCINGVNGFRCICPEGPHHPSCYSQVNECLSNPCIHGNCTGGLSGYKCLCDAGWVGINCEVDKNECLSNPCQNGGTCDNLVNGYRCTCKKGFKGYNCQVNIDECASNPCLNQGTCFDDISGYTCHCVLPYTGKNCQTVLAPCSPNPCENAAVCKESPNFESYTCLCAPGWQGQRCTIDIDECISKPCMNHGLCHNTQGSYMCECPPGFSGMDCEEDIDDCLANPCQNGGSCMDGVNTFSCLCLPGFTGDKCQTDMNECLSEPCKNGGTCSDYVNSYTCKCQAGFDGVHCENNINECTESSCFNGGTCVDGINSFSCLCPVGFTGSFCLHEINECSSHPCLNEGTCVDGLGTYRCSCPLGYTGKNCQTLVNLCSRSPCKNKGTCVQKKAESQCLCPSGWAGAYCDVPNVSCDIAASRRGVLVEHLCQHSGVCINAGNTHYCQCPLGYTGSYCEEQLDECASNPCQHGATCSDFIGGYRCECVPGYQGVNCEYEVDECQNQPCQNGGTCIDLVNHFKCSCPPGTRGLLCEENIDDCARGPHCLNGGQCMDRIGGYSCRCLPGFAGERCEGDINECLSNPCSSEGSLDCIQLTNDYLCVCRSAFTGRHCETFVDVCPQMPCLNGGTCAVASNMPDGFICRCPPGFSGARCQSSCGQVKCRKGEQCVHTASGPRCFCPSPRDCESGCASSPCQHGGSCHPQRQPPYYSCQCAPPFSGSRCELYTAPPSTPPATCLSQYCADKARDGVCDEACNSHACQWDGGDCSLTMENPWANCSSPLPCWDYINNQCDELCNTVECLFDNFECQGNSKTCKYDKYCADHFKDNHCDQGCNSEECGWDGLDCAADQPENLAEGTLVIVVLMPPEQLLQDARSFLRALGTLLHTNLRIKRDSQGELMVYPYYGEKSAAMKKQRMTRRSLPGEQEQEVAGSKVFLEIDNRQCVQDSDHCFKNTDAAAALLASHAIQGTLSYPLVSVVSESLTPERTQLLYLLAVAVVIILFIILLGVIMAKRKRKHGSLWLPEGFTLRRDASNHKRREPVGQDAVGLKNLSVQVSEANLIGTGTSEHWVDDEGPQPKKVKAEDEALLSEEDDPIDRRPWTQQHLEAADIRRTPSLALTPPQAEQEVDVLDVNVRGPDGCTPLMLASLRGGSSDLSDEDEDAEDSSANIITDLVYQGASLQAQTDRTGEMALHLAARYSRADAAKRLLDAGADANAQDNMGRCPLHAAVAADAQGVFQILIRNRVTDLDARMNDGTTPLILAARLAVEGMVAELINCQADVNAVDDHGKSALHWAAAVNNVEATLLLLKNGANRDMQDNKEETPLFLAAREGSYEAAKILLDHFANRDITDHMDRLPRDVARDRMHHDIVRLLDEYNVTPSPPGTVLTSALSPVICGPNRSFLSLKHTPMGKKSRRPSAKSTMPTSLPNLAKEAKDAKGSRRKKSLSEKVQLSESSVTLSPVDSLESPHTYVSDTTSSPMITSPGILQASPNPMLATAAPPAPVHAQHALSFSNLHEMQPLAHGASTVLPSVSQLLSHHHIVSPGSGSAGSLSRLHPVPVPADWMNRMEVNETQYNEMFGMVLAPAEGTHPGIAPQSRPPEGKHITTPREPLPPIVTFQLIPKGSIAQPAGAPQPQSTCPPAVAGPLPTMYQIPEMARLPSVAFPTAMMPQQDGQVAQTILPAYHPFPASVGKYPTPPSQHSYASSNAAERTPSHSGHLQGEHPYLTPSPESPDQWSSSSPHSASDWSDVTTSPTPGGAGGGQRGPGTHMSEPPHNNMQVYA
Torsin-1A-interacting protein 2 (Homo sapiens), sequence (Q8NFQ8 whole entry, looked up): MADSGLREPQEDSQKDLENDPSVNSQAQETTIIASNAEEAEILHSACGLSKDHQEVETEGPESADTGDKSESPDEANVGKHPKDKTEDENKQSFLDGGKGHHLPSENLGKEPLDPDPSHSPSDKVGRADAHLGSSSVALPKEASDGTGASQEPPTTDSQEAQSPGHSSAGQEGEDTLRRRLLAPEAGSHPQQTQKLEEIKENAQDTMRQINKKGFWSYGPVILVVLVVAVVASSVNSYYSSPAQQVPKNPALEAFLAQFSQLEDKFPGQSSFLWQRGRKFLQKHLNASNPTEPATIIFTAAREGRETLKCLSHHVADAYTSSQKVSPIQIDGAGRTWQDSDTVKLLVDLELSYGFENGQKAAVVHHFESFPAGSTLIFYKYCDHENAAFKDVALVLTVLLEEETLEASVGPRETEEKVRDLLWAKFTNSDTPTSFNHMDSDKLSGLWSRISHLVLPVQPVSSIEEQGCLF

As to `CCCCC(CC)C(O)C1C=CC2C(=O)N(C)C(=O)C2N1Nc1ccccc1` (stereo not given), the composite z-score in assay [1] is -0.245; in [2], 0.0145; in [3], -0.0454; in assay [4], 0.264; in assay [5] it was 0.846; in [6], 0.517. Also, the composite z-score in assay [7] was 1.16; in assay [9], 0.388; in assay [10], -0.0994; in assay [11], 1.36; in assay [15] it was 2.87; in assay [17] it was -0.121. In addition, the composite z-score was 0.123 in assay [18], 1.03 in [19] and -0.154 in assay [20]. Also, the z-score in assay [8] was -0.373 (inactive); in [12] it was 0.307 (inactive); in assay [13], -0.592 (inactive); in assay [14], 0.695 (inactive); in assay [16], -0.931 (inactive).
Take `COC(=O)[C@@]1(Cc2ccc(OC)cc2)[C@H]2c3cc(C(=O)N4CCCC4)n(CCc4c[nH]c5ccc(OC)cc45)c3C[C@H]2CN1C(=O)c1ccccc1`: the composite z-score was 1.49 in assay [1]; 1.14 in assay [2]; 0.204 in assay [3]; 0.686 in [4]; 1.74 in [5]; 0.898 in assay [6]. Also, the composite z-score in assay [7] was 1.16; in [9], 1.55; in [10], -0.161; in assay [11] it was 0.0079; in assay [15] it was 3.03; in [17], 0.722. Besides, the composite z-score is -0.0307 in assay [18], 1.02 in assay [19] and 0.318 in assay [20]. Also, the z-score in assay [8] was 0.49 (inactive); in assay [12], 0.425 (inactive); in assay [13] it was 1.84 (inactive); in assay [14] it was 4.15 (inactive); in assay [16] it was -0.669 (inactive).
Turning to `CN(C)C(=O)[C@@]1(Cc2ccccc2)N=C(c2ccc(OCCCO)cc2)O[C@H]1c1ccccc1`, the composite z-score in assay [1] amounted to 0.558; in assay [2], 0.459; in assay [3], 0.133; in assay [4], 1.24; in assay [5] it was 1.5; in [6], 1.18. Besides, the composite z-score was 1.29 in assay [7]; 0.889 in [9]; 0.28 in assay [10]; 0.584 in assay [11]; 3.4 in assay [15]; 0.344 in assay [17]. Moreover, the composite z-score is -0.642 in assay [18], 0.229 in [19] and 0.642 in assay [20]. Moreover, the z-score in assay [8] is -1.57 (inactive); in assay [12], -0.826 (inactive); in assay [13] it was -2.23 (inactive); in assay [14], 0.221 (inactive); in assay [16], 0.982 (inactive).
Turning to `C=CC[C@@]1(C(=O)NCCCOC)N=C(c2ccc(OCCCO)cc2)O[C@@H]1c1ccccc1N=[N+]=[N-]`, the composite z-score is 0.165 in assay [1]; 0.252 in [2]; 0.0442 in assay [3]; 0.469 in assay [4]; 0.798 in [5]; 1.67 in assay [6]. Further, the composite z-score in [7] was 1.21; in assay [9], 1.06; in assay [10] it was -0.0645; in assay [11], 1.14; in assay [15], 3.09; in assay [17], 0.085. Also, the results for the composite z-score in assay [18], in [19] and in assay [20] were 0.794, 0.681 and -0.019, respectively. Also, the z-score in [8] is 2.26 (inactive); in assay [12] it was 0.339 (inactive); in [13] it was 0.561 (inactive); in [14], -0.441 (inactive); in [16], 1.24 (inactive).
For `O=C(C1N=C(c2ccc(OCCCO)cc2)N(c2ccccc2)O1)N1CCCCC1` (stereo not given), the composite z-score in assay [1] came out at 0.819; in assay [2] it was 1.49; in assay [3] it was 0.182; in [4], 0.938; in assay [5], 1.05; in [6], 1.99. The composite z-score in assay [7] is 1.36; in [9], 1.13; in [10], -0.0952; in [11], 1.54; in [15], 2.95; in [17] it was 0.226. Moreover, the composite z-score turned out to be 0.684 in [18], 0.288 in assay [19] and 0.0542 in assay [20]. The z-score in [8] is 2.39 (inactive); in [12] it was -0.537 (inactive); in [13] it was -0.734 (inactive); in assay [14], 0.0484 (inactive); in assay [16], 0.828 (inactive).
For the compound `CCCC=C(CCC)[C@@H](NP(=O)(c1ccccc1)c1ccccc1)c1ccc(-c2ccccc2)cc1`, the composite z-score in [1] came to 0.0517; in assay [2] it was 0.887; in assay [3] it was 0.112; in assay [4], 0.704; in [5], 1.57; in [6] it was 1.19. For the same compound, the composite z-score in assay [7] is 1.14; in assay [9] it was 1.14; in [10] it was 0.172; in [11] it was 1.54; in assay [15], 3.11; in assay [17] it was 0.123. Further, the composite z-score is 0.649 in [18], 1.12 in assay [19] and 0.0825 in assay [20]. Besides, the z-score in assay [8] was -2.1 (inactive); in assay [12], 1.09 (inactive); in assay [13] it was 2.34 (inactive); in assay [14], 1.84 (inactive); in [16], -0.932 (inactive).
Regarding `C=C[C@H]1C(C(=O)OCC)=CC[C@@H](c2ccccc2)N1S(=O)(=O)c1ccc(C)cc1`, the composite z-score in [1] stood at 0.131; in assay [2], 0.431; in assay [3], 0.16; in [4], 0.693; in assay [5] it was 1.25; in assay [6], 1.04. The composite z-score in assay [7] is 0.779; in assay [9], 0.992; in assay [10], -0.266; in assay [11], 0.895; in assay [15], 2.94; in assay [17], 0.174. Besides, the composite z-score is 0.705 in assay [18], 1.13 in [19] and -0.0531 in assay [20]. Besides, the z-score in [8] is -3.11 (inactive); in assay [12] it was 0.293 (inactive); in assay [13] it was 1.12 (inactive); in [14], 1.86 (inactive); in [16] it was -0.558 (inactive).
As for `COC(=O)C1=CC(CCCO)=CC(c2cccs2)N(Cc2cccc(OC(F)(F)F)c2)C=C1C(=O)OC` (stereo not given), the composite z-score in assay [1] is -0.55; in assay [2], 0.203; in [3], 0.11; in [4], 0.583; in assay [5], 1.51; in assay [6], 1.93. Moreover, the composite z-score in assay [7] is 1.2; in assay [9] it was 1.5; in assay [10], 0.0053; in assay [11], 1.57; in [15] it was 3.28; in [17], 0.0922. Besides, the results for the composite z-score in [18], in assay [19] and in assay [20] were 0.143, 1.04 and 0.679, respectively. The z-score was 0.0099 (inactive) in assay [8]; -1.07 (inactive) in assay [12]; -1.2 (inactive) in assay [13]; -1.45 (inactive) in [14]; 0.313 (inactive) in [16].
`CC(C)C(O)C1C=CC2C(=O)N(c3ccccc3)C(=O)C2N1Nc1ccccc1` (stereo not given): the composite z-score in assay [1] was -0.393; in [2], 0.466; in [3], 0.0293; in assay [4], 0.79; in assay [5], 1.49; in assay [6] it was 1.24. Moreover, the composite z-score stood at 1.39 in assay [7]; 1.53 in assay [9]; 0.158 in [10]; 1.34 in assay [11]; 3.42 in assay [15]; 0.0436 in assay [17]. The composite z-score was 0.948 in assay [18], 1.07 in [19] and -0.0023 in assay [20]. Moreover, the z-score in assay [8] was 0.33 (inactive); in assay [12], 0.0864 (inactive); in assay [13] it was -2.24 (inactive); in assay [14], 0.108 (inactive); in [16] it was -0.304 (inactive).
Take `O=C(Cc1ccccc1)[C@H]1C2C=CCCC(c3ccccc3)=C2CN1Cc1ccccc1` (stereo not given in full): the composite z-score in assay [1] was -0.138; in assay [2] it was 1.24; in assay [3], -0.085; in [4], 0.0623; in assay [5], -0.0515; in assay [6], -0.473. Further, the composite z-score in assay [7] is -0.122; in assay [9], -0.205; in [10], 0.0722; in assay [11], 0.044; in assay [15], -0.862; in [17], -0.207. Besides, the composite z-score in [18] was -0.0884; in [19] it was -0.433; in assay [20], -0.0828. The z-score is -1.2 (inactive) in assay [8]; -0.213 (inactive) in assay [12]; -1.29 (inactive) in [13]; -0.481 (inactive) in assay [14]; 2.42 (inactive) in assay [16].

(Values after PubChem BioAssay.)
